The campaign covered roughly 65,000 compounds. About 2,100 (3.2%) showed an effect of 50% or more. The median lay at about -52%. Shown is part of a subset that was picked to be rich in strong results.

The assay has as its system Plasmodium falciparum. The experiment in a line: Screen against P. falciparum Asexual Blood Stage (ABS), at 5uM. It is filed as functional, Dd2. The note with it: tested at 5 uM.
As for `CCNc1ncc(CN2C[C@@H]3CC[C@H]2CN(C(=O)C2CCC2)C3)cn1`, the INHIBITION is -47.5%.
For `CCC[C@H]1CN(S(=O)(=O)c2ccccc2)C[C@@H]1N`, the INHIBITION is listed as 16.5%.
Consider `Cc1ccc(-c2noc(CN3CCn4c(nnc4C4CC4)C3)n2)cc1`, for which the INHIBITION is given as -44.9%.
In the case of `Cc1ccc(C(CNCc2ccc(C#N)cc2)N2CCOCC2)s1` (centres undefined), the INHIBITION turned out to be 52.3%.
For `CN(Cc1ccncc1)CC1CCCN(CCc2ccc(Cl)cc2)C1` (centres undefined) the value was -23.8%; for `CS(=O)(=O)N1Cc2ccnn2CC(C(=O)NCc2cccnc2)C1` (centres undefined), -95.4%.
`Cc1c(-c2cc(C(F)(F)F)nc(N3CCC(N)CC3)n2)cnn1C`: the INHIBITION turned out to be 22.7%.
Turning to `Cc1nc(C)n(CC2CCCN2Cc2cc(-c3cccs3)on2)n1` (centres undefined), the INHIBITION is on record as 65.2%.
Regarding `CCn1ncc(CN2C[C@@H]3CCCN3C[C@@H]2CCSC)c1C`, the INHIBITION is given as -116%.
As for `Cc1ccc(CN2CCC3(CC2)NC(=O)CC3c2ccccc2)s1` (centres undefined), the INHIBITION stood at 53.7%.
As to `Cc1cc(C)n(C2CN(CC(O)c3ccc(S(C)(=O)=O)cc3)C2)n1` (centres undefined), the INHIBITION is reported as -123%.
With `Cc1ccc(-c2noc(CN3CCOC(Cn4cccn4)C3)n2)cc1` (centres undefined), the INHIBITION stood at -105%.
For `COc1ccc2[nH]cc(-c3ccnc(NC4CCCC4)n3)c2c1` the value was 58.8%; for `N[C@H]1CN(S(=O)(=O)Cc2ccccc2)C[C@@H]1C1CC1`, 55.5%; for `O=C(NCCn1ccnc1)N1CCCC1c1ccncc1` (centres undefined), -10%.
Take `O=C(NC1CC1)[C@@]12CCO[C@@H]1CCN(Cc1ccc3c(c1)OCO3)C2`: the INHIBITION is -28.1%.
Take `CC(=O)N[C@@H]1CN(C2CCN(c3cccc(Cl)c3)CC2)C[C@H]1C(C)C`: the INHIBITION is -10.3%.
Consider `CCn1nc2c(cc1=O)CN(Cc1nc(-c3cccs3)no1)CC2`, for which the INHIBITION is reported as 20.5%.
As for `CC(C)COc1ccccc1C(N)CC(C)C` (centres undefined), the INHIBITION is 28.3%.
As for `CCc1ccc(C(=O)N2CC[C@H](Oc3cccnc3C)[C@@H](O)CC2)cc1`, the INHIBITION is -41%.
`CC(C)NC(=O)N1CC[C@@H](N(C)C)[C@@H]1Cc1ccccc1`: the INHIBITION was 16.7%.
For `CN(CC(F)(F)F)C(=O)CNC(=O)N1CCCC(N(C)C)C1` (centres undefined) the value was -126%; for `O=C1CC(c2ccncc2)C2(CCN(CCc3ccccc3)CC2)N1` (centres undefined), -55.3%.
With `CCOc1ncccc1CNC(=O)Nc1ccc(CC)cc1`, the INHIBITION is -138%.
Under `Cc1cc(C)n(CC(C)NCCn2nc(C)c(Cl)c2C)n1` (centres undefined) stands -48.1%.
Regarding `Cc1ccc(CN(C)CC2(O)CCCN(C)C2)o1` (centres undefined), the INHIBITION stood at 54.2%.
For `CC(C)CN1C(=O)C2(CCN(CC3CCOCC3)C2)c2ccccc21` (centres undefined), the INHIBITION was determined as 39.6%.
On to `Cc1nnc(SCC(=O)NCc2ccc3c(c2)CCC(=O)N3)s1`, for which the INHIBITION is given as -34.4%.
For `c1ccc2c(c1)cnn2CCCNC1CCOC2(CCOCC2)C1` (centres undefined), the INHIBITION is listed as 68.9%.
As for `O=C(C1NCCc2[nH]cnc21)N1CCC2(C=Cc3ccccc32)CC1` (centres undefined), the INHIBITION is listed as -16.1%.
With `Cc1ccc(CN2CCN(c3nc4c(s3)c(C)nn4C)C(C)C2=O)cc1` (centres undefined), the INHIBITION was found to be 69.8%.
Take `Cc1cccn2cc(CN3CCCC(O)C3)nc12` (centres undefined): the INHIBITION is given as -34.8%.
Under `Cn1ccnc1CN1C[C@@H](CN2CCC(CO)CC2)[C@@H](CO)C1` stands -1.49%.
`CC(O)CN1CCC(CNCc2cccc(OC(C)C)c2)CC1` (centres undefined): the INHIBITION came to 62.4%.
On to `CCCNc1ncc(-c2cc(C3CC3)nc(N)c2C#N)cn1`, for which the INHIBITION amounted to 55.8%.
As for `Cc1noc(C(C)C)c1C(=O)NCCCN1CCCCCC1=O`, the INHIBITION is -62.4%.
`CN(Cc1ccc(-n2cccn2)cc1)c1cc(N)nc(N)n1`: the INHIBITION was 41.7%.
For `Cc1ccccc1N1CC2(CCN(c3nncs3)C2)CC1=O` (centres undefined) the value was -152%.
Consider `C[C@@H](O)[C@H](NC(=O)c1csc2nc(-c3ccccc3F)cn12)C(N)=O`, for which the INHIBITION is reported as -41.1%.
`CC(O)CNCc1c[nH]nc1-c1cc2ccccc2o1` (centres undefined): the INHIBITION is -15.3%.
In the case of `Cc1nccc(N[C@H]2CN(CC(C)(C)N3CCOCC3)C[C@@H]2C2CC2)n1`, the INHIBITION came out at 63.5%.
With `CCC(=O)N1CCN(C(=O)CCn2cccn2)CC1`, the INHIBITION is on record as -114%.
With `CC(C)=CCCC1(C)C=Cc2c(cc(C)n(CCC(=O)O)c2=O)O1` (centres undefined), the INHIBITION is given as -18.9%.
In the case of `CC(C)CN1C(=O)C2(CCN(Cc3nccs3)C2)c2ccccc21` (centres undefined), the INHIBITION is -54.5%.
As for `CCc1cc(N(C)Cc2noc(CC(C)C)n2)ncn1`, the INHIBITION is listed as -78.3%.
Regarding `COc1ccc(C)c(NC(=O)NCc2ncnn2C)c1`, the INHIBITION is given as -80.2%.
Regarding `CN1CCN(S(=O)(=O)c2cccnc2)c2cnccc21`, the INHIBITION is -111%.
For `CC(C)OCc1ncn2c1CN(Cc1ccoc1)CCC2` the value was -4.62%; for `O=C(O)c1ccccc1-n1cnc(CN2CCc3ccccc32)c1`, -68.5%; for `Cc1cnn(CC(=O)N2CCC(Nc3ccc(C)nn3)CC2)c1`, 56.7%.
In the case of `COc1ccc(C2=Nn3c(CCN)nnc3-c3ccccc3C2)cc1`, the INHIBITION is recorded as 32.1%.
Turning to `Cc1cnn(CC(C)NCc2ccc(OCc3cccnc3)cc2)c1` (centres undefined), the INHIBITION is 36.7%.
Turning to `Cc1oc(C)c(C(=O)NCc2ccccc2S(=O)(=O)N(C)C)c1C`, the INHIBITION is recorded as -57.1%.
In the case of `CC(NC1(CNS(C)(=O)=O)CCCC1)c1ccccc1` (centres undefined), the INHIBITION is given as 68.9%.

Values taken from ChEMBL document CHEMBL4513216, “Probing the Open Global Health Chemical Diversity Library for Multistage-Active Starting Points for Next-Generation Antimalarials” (ACS Infect Dis, 2020).
